RTF Ca sens inh: cardiac RTF calcium desensitization | P19429+P45379 | IANBD-labeled cardiac RTF, Ca2+ fluorescence | inhibition, % at 7.15 µM | 340,000 tested, 0.12% active;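 active = inhibition above the mean inhibition of all tested compounds plus 3 SD, cut at about 17% in these data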;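 also: assay run at fixed EC70 calcium of 1.6 mM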
CRFBP-R2 agonist: CRF-BP/CRF-R2 complex agonism | HEK293 CRF-R2/CRF-BP, calcium dye fluorescence (FLIPR); percent of saturating CRF peptide response | activation, % at 13.2 µM | AID 588473 | 350,000 tested, 0.46% active;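 active = activation of at least 50%, plus an integration ratio under a set limit after plate pattern correction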;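 also: plate controls were neutral control wells without compound for no effect and CRF at EC100 for full effect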
CRFBP-R2 block: CRF-BP/CRF-R2 complex antagonism; HEK293 CRF-R2/CRF-BP, CRF-induced calcium fluorescence; inhibition, % at 11.8 µM; 350,000 tested, 0.59% active;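 active = inhibition of the ligand-induced calcium signal above about 50% at the single tested concentration, limit read from the data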
cardiac RTF act: increases calcium sensitivity of human cardiac regulated thin filaments. P19429+P45379. IANBD-labeled TnC RTF fluorescence at EC20 calcium; 0% EC20 calcium, 100% full calcium. activation, % at 7.2 µM. 340,000 tested, 0.24% active;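 active = activation above the mean over all tested compounds plus 3 SD, cut at about 30% in these data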;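 also: rise in fluorescence read as greater calcium sensitivity of cardiac thin filaments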
RTF Ca inh conf: cardiac RTF calcium sensitivity inhibition, confirmation; shares compounds with RTF Ca sens inh; reconstituted cardiac thin filaments, calcium sensitivity fluorescence; inhibition, % at 7.15 µM; 360 tested, 8% active; in the data active = inhibition above about 18%
An asterisk follows results filed as active; . = not tested or not shown. Most compounds without a hit are left out; they make up all but 1.3% or so of the library.

SMILES	RTF Ca sens inh	CRFBP-R2 agonist	CRFBP-R2 block	cardiac RTF act	RTF Ca inh conf
O=C(COC(=O)CSc1nnc(-c2ccc(Cl)cc2)o1)Nc1cc(Cl)ccc1Cl	-6	4	40	-1	.
CCCCCCCCCCCCCCCCn1cc[n+](C)c1	24*	4	24	-10	-3
CCOc1ccc(C2C(C(=O)c3cccs3)=C(O)C(=O)N2Cc2cccnc2)cc1 (stereo not given)	19*	17	12	6	1
CCCCNC(=O)CSc1nc2ccc(N3CCOCC3)cc2c(=O)n1Cc1ccc(OC)cc1	19*	1	38	1	-1
O=C(CN1C(=O)c2ccccc2C1=O)N1CCN(c2ccccc2)CC1	-6	0	-2	0	.
O=C(/C=C/c1ccc2ccccc2n1)N1CCN(S(=O)(=O)c2ccc(F)cc2)CC1	-1	2	3	-3	.
Cc1cccc(C(=O)Nc2nnc(-c3ccco3)o2)c1	-1	-2	13	1	.
C[C@]12c3[nH]c4ccccc4c3CCN1C(=O)C(CC(=O)NCC13CC4CC(CC(C4)C1)C3)C[C@@H]2C(=O)N1CCCCC1 (stereo not given in full)	5	4	-9	-7	.
CC[n+]1c(/C=C(\C)OC)sc2ccccc21	10	-1	-44	-5	.
CCCCCCCCCCC[C@@H](C[C@@H]1OC(=O)[C@H]1CCCCCC)OC(=O)[C@H](CC(C)C)NC=O	20*	5	-8	1	-4
CCOc1cc2[nH]c(=S)n(CCC(=O)NC3CCCCC3)c(=O)c2cc1OCC	.	0	3	.	.
COc1ccc(Cl)cc1NC(=O)C(C)N(C)Cc1ccc(C(F)(F)F)cc1 (stereo not given)	18*	2	-16	3	-1
O=C1/C(=C/c2cccs2)COc2ccccc21	18*	0	-11	-7	-3
NC(=O)CSc1oc(-c2ccco2)nc1S(=O)(=O)c1ccc(F)cc1	18*	0	14	-3	-2
COCCn1nnnc1C(c1cc2ccc(C)cc2[nH]c1=O)N(Cc1ccco1)Cc1cccs1 (stereo not given)	17*	0	14	6	-5
CCOc1ccc(/C=C2\SC(=S)N(CCC(=O)Nc3ccccc3C(=O)O)C2=O)cc1	-14	-3	55*	-6	.
N/C(=N\OC(=O)CC1CCCCC1)c1ccc(Cl)cc1	-3	5	-12	-4	.
COc1cc(/C=C2\C(=O)ON=C2c2ccccc2)cc(Cl)c1O	-5	15	-18	2	.
CCc1oc2ccccc2c1C(=O)c1cc(Br)c(O)c(Br)c1	18*	0	55*	-12	1
COc1ccc(OC2C(=O)N(Cc3ccc(F)cc3)C2c2cc(OC)c(OC)c(OC)c2)cc1 (stereo not given)	-9	-1	123*	3	.
O=c1cc(N2CCc3ccccc32)[nH]c(=O)n1-c1ccccc1Cl	17*	-1	0	-2	-3
COc1cccc(/C=N/Nc2nc3ccccc3n3cnnc23)c1O	23*	-1	16	-15	40*
Cc1c(C(=O)N2CCCCC2)oc2ccccc12	1	-1	2	0	.
Cc1ccc(C(=O)N/C(=C/c2ccco2)C(=O)NCCc2c[nH]c3ccccc23)cc1	-2	-1	4	5	.
CCOP(=O)(OCC)c1ccc2c(c1)C(=O)c1ccccc1CC2	-25	0	-6	-2	.
SMILES	RTF Ca sens inh	CRFBP-R2 agonist	CRFBP-R2 block	cardiac RTF act	RTF Ca inh conf
C=C1c2cccc(O)c2C(=O)C2C(=O)[C@]3(O)C(=O)C(C(N)=O)C(=O)[C@@H](N(C)C)[C@@H]3[C@@H](O)[C@H]12 (stereo not given in full)	61*	1	10	-28	11
CCC(=O)NC(=S)Nc1ccccc1OC	-10	2	16	2	.
O=C(NCCCN1CCC(Cc2ccccc2)CC1)C1CCN(S(=O)(=O)N2CCC3(CC2)OCCO3)CC1	7	0	-7	-1	.
CCC(=O)Nc1cc(C(=O)OCc2ccc(C(=O)Oc3ccccc3)cc2)ccc1C	11	-1	15	-1	.
COc1cccc(C2CC(c3cccs3)=NN2C(=S)Nc2ccccc2)c1OC (stereo not given)	3	3	81*	12	.
COc1ccc2c(C)cc3n[nH]c(=S)n3c2c1	-7	-2	8	2	.
COc1ccc(NC(=S)N(CCN2CCOCC2)Cc2cc3cc4c(cc3[nH]c2=O)OCCO4)cc1	-3	-1	-2	2	.

High-throughput results deposited in PubChem by several laboratories.
